Measured values: PubChem BioAssay (NCATS)
Several values for one entry are separate records, joined by “and”; a condition that tells them apart may be missing. Equal entries are not always repeated. Records with an inconclusive call do not appear. Activity calls are given as the source filed them. Calls follow the shape of the dose curve; as a rule, active = well fitted curve in the direction sought with a large enough effect; inconclusive = small, poorly fitted or top-dose-only effect, or another doubt; inactive = no such curve, though single readings can be large; an effect the other way counts as inactive or inconclusive.

Columns and labels:
[1] = test system: CRL-7250; experiment: Cytotoxic Profiling of Annotated Libraries Using Quantitative High-Throughput Screening (AID 1296008); conditions: Five cell lines viability, CellTiter-Glo ATP luminescence, 48-72 h; max response: active compounds read low; also: nearly all actives have a fitted effect of over 60% in size; as to max response: % is scaled to controls: 0 for no effect and ±100 for the full control effect
Summary of the method: (§1)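 Compounds were pin-transferred onto cells and incubated 48 or 72 hr at 37 degree Celsius, 95% humidity. CellTiter-Glo was added, plates sat 10 min at room temperature, then ATP-coupled luminescence was imaged as the viability read-out.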

[2] = test system: HaCat; experiment: as above; conditions: Five cell lines viability, CellTiter-Glo ATP luminescence, 48-72 h; max response: active compounds read low
Summary of the method: as §1

[3] = test system: KB-3-1; experiment: as above; conditions: Five cell lines viability, CellTiter-Glo ATP luminescence, 48-72 h; max response: active compounds read low
Summary of the method: as §1

[4] = test system: NIH3T3; experiment: as above; conditions: Five cell lines viability, CellTiter-Glo ATP luminescence, 48-72 h; max response: active compounds read low
Summary of the method: as §1

[5] = test system: MCC-13; experiment: qHTS assay to identify novel small-molecules to repurpose for Merkel cell carcinoma treatment (AID 1296009); conditions: MCC and control cell lines, CellTiter-Glo viability, 72 h; series mostly up to 46 µM; also: nearly all actives have a fitted effect of over 60% in size
Summary of the method: (§2)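 Luminescence from CellTiter-Glo, read 10 min after addition at room temperature, reported viability following a 72 hr, 37 degree celsius treatment with NPC or MIPE compounds in titration; values normalized to plate controls.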

[6] = test system: MCC-26; experiment: as above; conditions: MCC and control cell lines, CellTiter-Glo viability, 72 h; series mostly up to 46 µM
Summary of the method: as §2

[7] = test system: UISO; experiment: as above; conditions: MCC and control cell lines, CellTiter-Glo viability, 72 h; series mostly up to 46 µM
Summary of the method: as §2

[8] = test system: WaGa; experiment: as above; conditions: MCC and control cell lines, CellTiter-Glo viability, 72 h; series mostly up to 46 µM
Summary of the method: as §2

[9] = test system: C33A; experiment: Primary qHTS to identify gynecologic anti-cancer compounds using libraries of approved drugs and bioactive compounds (AID 1345084); conditions: Gynecologic cancer cell panel viability, ATPlite luminescence, 48 h; series mostly up to 57.5 µM; also: nearly all actives have a fitted effect of over 55% in size
Summary of the method: (§3)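 Measured: luminescence after ATPlite addition (15 min, RT). Exposure: 48 h, 37 C, 5% CO2.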

[10] = test system: CAOV3; experiment: as above; conditions: Gynecologic cancer cell panel viability, ATPlite luminescence, 48 h; series mostly up to 57.5 µM
Summary of the method: as §3

[11] = test system: CASKI; experiment: as above; conditions: Gynecologic cancer cell panel viability, ATPlite luminescence, 48 h; series mostly up to 57.5 µM
Summary of the method: as §3

[12] = test system: Es-2; experiment: as above; conditions: Gynecologic cancer cell panel viability, ATPlite luminescence, 48 h; series mostly up to 57.5 µM
Summary of the method: as §3

[13] = test system: HeLa; experiment: as above; conditions: Gynecologic cancer cell panel viability, ATPlite luminescence, 48 h; series mostly up to 57.5 µM
Summary of the method: as §3

[14] = test system: W2; experiment: qHTS profiling for inhibitors of Plasmodium falciparum proliferation (AID 504749); also: nearly all actives have a fitted effect of over 60% in size; conditions: P. falciparum in erythrocytes, SYBR Green DNA, 72 h; series mostly up to 28.7 µM
Summary of the method: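 Fluorescence of SYBR Green-bound parasite DNA, read at 485/535 nm, served as the growth measure. Infected erythrocytes were cultured with compound 72 h; artemisinin (0.29 uM) and DMSO wells defined the normalization range.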

[15] = test system: HEK293; experiment: Cytotoxic Profiling of Annotated Libraries Using Quantitative High-Throughput Screening (AID 1296008); conditions: Five cell lines viability, CellTiter-Glo ATP luminescence, 48-72 h; max response: active compounds read low; also: nearly all actives have a fitted effect of over 60% in size; as to max response: % is scaled to controls: 0 for no effect and ±100 for the full control effect
Summary of the method: as §1

[16] = test system: HACAT; experiment: qHTS assay to identify novel small-molecules to repurpose for Merkel cell carcinoma treatment (AID 1296009); conditions: MCC and control cell lines, CellTiter-Glo viability, 72 h; at 44.8 µM (top of the series) unless noted; also: nearly all actives have a fitted effect of over 60% in size
Summary of the method: as §2

[17] = test system: MKL-1; experiment: as above; conditions: MCC and control cell lines, CellTiter-Glo viability, 72 h; series mostly up to 46 µM
Summary of the method: as §2

[18] = test system: MKL-2; experiment: as above; conditions: MCC and control cell lines, CellTiter-Glo viability, 72 h; series mostly up to 46 µM
Summary of the method: as §2

[19] = test system: HEK293T; experiment: as above; conditions: MCC and control cell lines, CellTiter-Glo viability, 72 h; at 44.8 µM (top of the series) unless noted
Summary of the method: as §2
Potency is read from the fitted curve at half-maximal effect.

O=C1OC(CN2CCOCC2)CN1/N=C/c1ccc([N+](=O)[O-])o1 (stereo unspecified)
inactive: outcome [1] | max response [2] 2.11% | max response [3] 2.54% | max response [4] -5.18% | Potency [5] | Potency [6] | Potency [7] | Potency [8] | Potency [9] | Potency [10] | Potency [11] | Potency [12] | Potency [13]

CC(=O)Nc1ccc(CC(=O)O)cc1
inactive: Potency [14] | max response [15] 0.0311% | outcome [2] | max response [3] -17.4% | max response [4] -0.623% | outcome [16] | Potency [5] | Potency [6] | Potency [17] | Potency [18] | Potency [7] | Potency [8] | Potency [9] | Potency [10] | Potency [11] | Potency [12] | Potency [13]

CCCCCCCCNC(C)C(O)c1ccc(SC(C)C)cc1 (stereo unspecified)
inactive: max response [3] 7.32% | Potency [13]
active: Potency [14] 0.169 µM | Potency [15] 13.3 µM | Potency [18] 18.8 µM

CN=C(N)NCCC[C@H](N)C(=O)O
inactive: max response [3] -24.2% and -3.13% and -1.75%

CNCCCCOc1ccccc1Cc1ccccc1
inactive: max response [2] -10% | Potency [5] | Potency [6] | Potency [13]
active: Potency [14] 1.35 µM | Potency [15] 15 µM | Potency [18] 18.8 µM | Potency [8] 18.8 µM | Potency [9] 25.1 µM

CCOC(=O)[C@H](CCc1ccccc1)N[C@@H](C)C(=O)N1[C@H](C(=O)O)C[C@@H]2CCC[C@@H]21
inactive: max response [15] 1.35% | outcome [2] | max response [4] 0.794% | outcome [16] | Potency [5] | Potency [6] | Potency [17] | Potency [18] | Potency [7] | Potency [8] | Potency [9] | Potency [10] | Potency [11] | Potency [12] | Potency [13]

O=C(N/N=C/c1ccc([N+](=O)[O-])o1)c1ccc(O)cc1
inactive: max response [2] -33.9% | Potency [13]
active: Potency [15] 7.5 µM | Potency [17] 9.44 µM | Potency [18] 10.6 µM | Potency [7] 13.3 µM | Potency [8] 10.6 µM

Cc1cc2c(OCC(CNC(C)(C)C)OC(=O)c3ccccc3)cccc2[nH]1 (stereo unspecified)
active: Potency [14] 2.13 µM
inactive: outcome [15] | max response [2] 1.54% | max response [4] 2.07% | outcome [19] | Potency [5] | Potency [6] | Potency [17] | Potency [18] | Potency [7] | Potency [9] | Potency [10] | Potency [11] | Potency [12] | Potency [13]

C#C[C@]1(O)CC[C@H]2[C@@H]3CCC4=Cc5oncc5C[C@]4(C)[C@H]3CC[C@@]21C
inactive: Potency [14] | Potency [5] | Potency [17] | Potency [18] | Potency [7] | Potency [8] | Potency [9] | Potency [10] | Potency [11] | Potency [12]
active: Potency [15] 21.1 µM | Potency [13] 0.794 µM

O=C(Nc1ncc([N+](=O)[O-])s1)c1cccs1
active: Potency [15] 15 µM | Potency [8] 26.6 µM
inactive: Potency [14] | max response [2] -23.3% | Potency [6] | Potency [9]

Nc1nc(N)c(-c2ccccc2)s1
inactive: Potency [14] | max response [15] -1.75% | max response [2] -10.8% | max response [3] -0.967% | max response [4] 2.51% | Potency [5] | Potency [6] | Potency [17] | Potency [18] | Potency [7] | Potency [8] | Potency [9] | Potency [11] | Potency [12] | Potency [13]

CN1CCC[C@@H]1CCO[C@](C)(c1ccccc1)c1ccc(Cl)cc1
active: Potency [14] 13.5 µM | Potency [15] 15 µM | Potency [2] 26.6 µM | Potency [17] 23.7 µM | Potency [18] 9.44 µM | Potency [7] 21.1 µM
inactive: max response [3] -2.14% | Potency [6] | Potency [13]

CC(=O)NO
inactive: Potency [14] | max response [15] 1.75% | max response [2] -61% | max response [3] 15.6% | max response [4] 2.47% | Potency [5] | Potency [6] | Potency [17] | Potency [18] | Potency [7] | Potency [8] | Potency [9] | Potency [10] | Potency [11] | Potency [12] | Potency [13]

NC(N)=NCc1cccc(I)c1
inactive: Potency [14] | max response [3] 1.64% and -6.45%

Oc1c(Cl)cc(Cl)c(Cl)c1Cc1c(O)c(Cl)cc(Cl)c1Cl
active: Potency [15] 8.41 µM | Potency [7] 11.9 µM | Potency [8] 23.7 µM
inactive: Potency [6] | Potency [10] | Potency [11]

CN(Cc1ccc(C(C)(C)C)cc1)Cc1cccc2ccccc12
active: Potency [14] 9.53 µM
inactive: max response [3] -4.26% and -7.03% | max response [4] -14% | Potency [5] | Potency [6] | Potency [17] | Potency [18] | Potency [7] | Potency [8] | Potency [9] | Potency [10] | Potency [11] | Potency [12] | Potency [13]

Cc1ccc(S(=O)(=O)NC(=O)NC2CCCC2)cc1
inactive: Potency [14] | max response [15] -5.76% | max response [2] 2.64% | max response [3] 5.86% | max response [4] 3.93% | Potency [5] | Potency [17] | Potency [18] | Potency [7] | Potency [8] | Potency [9] | Potency [10] | Potency [11] | Potency [12] | Potency [13]

CN(C)CCOC(c1ccc(Cl)cc1)c1ccccn1 (stereo unspecified)
inactive: max response [15] -23.8% | max response [3] 10.7% | Potency [5] | Potency [6] | Potency [17] | Potency [18] | Potency [7] | Potency [8]
active: Potency [14] 1.07 µM

O=C1c2cccc3c2[C@H](CCC3)CN1[C@@H]1CN2CCC1CC2
inactive: max response [2] -46% | Potency [5] | Potency [6] | Potency [17] | Potency [18] | Potency [7] | Potency [8] | Potency [9] | Potency [10] | Potency [11] | Potency [12] | Potency [13]
active: Potency [15] 21.1 µM

CCOC(=O)[C@H](CCc1ccccc1)N[C@@H](C)C(=O)N1[C@H](C(=O)O)C[C@H]2CCCC[C@@H]21
inactive: Potency [14] | max response [3] 8% and -12.5%
